The source of these data is PubChem BioAssay AID1345085 (National Center for Advancing Translational Sciences (NCATS), 2018).

Records with an inconclusive call do not appear. A number with no mark means an inactive call. Activity calls are given as the source filed them. Calls follow the shape of the dose curve; as a rule, active = well fitted cell-killing curve with a large enough effect; inconclusive = small, poorly fitted or top-dose-only effect, or effect the other way; inactive = no such curve, though single readings can be large or run the other way.
% is scaled to controls: 0 for no effect and ±100 for the full control effect; potency is read from the fitted curve at half-maximal effect.

For this assay, the system named is PA-1. Put plainly: Confirmatory qHTS for gynecologic anti-cancer compounds from libraries of approved drugs and bioactive compounds. Also: nearly all actives have a fitted effect of over 55% in size. To be noted: gynecologic cancer cell panel viability, ATPlite luminescence, 48 h; series mostly up to 57.6 µM; activity change, negative = viability loss: at the top concentration. The method, boiled down: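 ATP-based luminescent viability (ATPlite) after 48 h drug treatment at 37 °C, 5% CO2, across 57.5 uM–0.977 nM in 1:3 steps. Cells seeded at 1,000 per well 16 h beforehand; IC50 values computed, HEK 293T as selectivity control.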
On to `C1CCC(C(CC2CCCCN2)C2CCCCC2)CC1` (stereo not given), for which the Potency was 27.3 µM (active). As to `OCc1ccc(-c2ccc(-c3ccc(CO)s3)o2)s1`, the “activity change, negative = viability loss” value is -21.5% [at 19.5 µM].

As to `Cc1cc(Nc2nc(N[C@@H](C)c3ccc(F)cc3)c(C#N)cc2F)n[nH]1`, the Potency is 3.06 µM (active).

With `COc1c(C)c2c(c(O)c1C/C=C(\C)CCC(=O)OCCN1CCOCC1)C(=O)OC2`, the Potency was 0.485 µM (active).

Regarding `CC(C)CC(=O)Nc1n[nH]c2c1CN(C(=O)C1CCN(C)CC1)C2(C)C`, the Potency was 0.172 µM (active). For the compound `COc1cc(Nc2ncc(F)c(Nc3ccc4c(n3)N(COP(=O)(O)O)C(=O)C(C)(C)O4)n2)cc(OC)c1OC`, the Potency was 9.68 µM (active). In the case of `CC(C)(C)C(=O)OCOP(=O)(COCCn1cnc2c(N)ncnc21)OCOC(=O)C(C)(C)C`, the Potency is 6.85 µM (active). Consider `O=C(NCC(O)CO)c1ccncc1Nc1ccc(I)cc1F` (stereo not given), for which the Potency is 0.0611 µM (active). For the compound `COc1ccc(OC)c(-c2nnc3ccc(-c4ccc(OC)c(O[C@@H]5CCOC5)c4)nn23)c1`, the Potency was 5.44 µM (active). Consider `Cc1ccc(C(=O)Nc2cccc(C(F)(F)F)c2)cc1-c1ccc2nc(NCCN3CCOCC3)ncc2c1`, for which the Potency was 17.2 µM (active).
